# Test results as given in PubChem BioAssay AID1671192 (National Center for Advancing Translational Sciences (NCATS), 2021).
# Inconclusive results are not listed. Values without a mark were called inactive. The call rests on the fitted dose curve; in most records, active means well fitted curve in the direction sought with a large enough effect; inconclusive means small, poorly fitted or top-dose-only effect, or another doubt; inactive means no such curve, though single readings can be large or run the other way.
# Biological target: Polyunsaturated fatty acid lipoxygenase ALOX15 (Homo sapiens) (UniProt P16050)
# Sequence (P16050 whole entry, looked up): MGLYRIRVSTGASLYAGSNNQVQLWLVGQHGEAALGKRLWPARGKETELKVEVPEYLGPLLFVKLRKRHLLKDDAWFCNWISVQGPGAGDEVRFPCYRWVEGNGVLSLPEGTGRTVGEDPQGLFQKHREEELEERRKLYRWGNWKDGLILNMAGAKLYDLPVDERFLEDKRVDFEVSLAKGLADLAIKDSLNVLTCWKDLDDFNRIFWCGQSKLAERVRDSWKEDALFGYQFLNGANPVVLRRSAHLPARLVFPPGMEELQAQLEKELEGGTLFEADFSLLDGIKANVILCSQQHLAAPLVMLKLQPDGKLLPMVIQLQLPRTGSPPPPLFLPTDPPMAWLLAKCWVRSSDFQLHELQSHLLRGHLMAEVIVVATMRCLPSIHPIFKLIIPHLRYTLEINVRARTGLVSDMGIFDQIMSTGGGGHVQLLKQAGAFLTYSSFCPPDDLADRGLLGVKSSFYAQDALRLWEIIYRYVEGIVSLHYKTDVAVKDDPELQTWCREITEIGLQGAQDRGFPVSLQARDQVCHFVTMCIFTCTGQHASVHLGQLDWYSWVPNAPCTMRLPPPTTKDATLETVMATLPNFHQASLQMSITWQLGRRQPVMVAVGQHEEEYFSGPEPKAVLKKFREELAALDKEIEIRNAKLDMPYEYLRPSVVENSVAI
# Test: Counterscreen qHTS for inhibitors of human arachidonate 12S-lipoxygenase (ALOX12): ALOX15 Assay; further: 0% is about no effect
# Conditions: purified ALOX15 enzyme activity; series mostly up to 110 µM; activity change, negative = inhibition: at the top concentration
# Procedure, shortened: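 Purified human ALOX15 (15hLO-1) at 40 nM in 25 mM HEPES, 0.01% Triton X-100, pH 7.5, preincubated with compound 15 min at RT. Then 50 uM arachidonic acid for 30 min; hydroperoxide detected by Fe-xylenol orange as the 573/405 nm absorbance ratio.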
row,Structure (SMILES),"activity change, negative = inhibition"
1,NCc1cccc(-c2cc(C(F)(F)F)ccc2Cl)c1,-3.31% [at 146 µM]
2,CCCN1CCCC12Cc1ccccc1CN(C(=O)CCCC(=O)O)C2 (configuration not stated),-13%
3,O=Cc1ccc(-c2ccc(F)cc2)cc1,-22.6% [at 233 µM]
4,O=C1NCc2ccccc2CC12CCCN2CC1=CCCCC1 (configuration not stated),-8.99% [at 146 µM]
5,Cc1ccc(CN2CCC3(Cc4ccccc4CNC3=O)C2)cc1C (configuration not stated),-25.1% [at 146 µM]
6,CC(C)NC(=O)NC1CC2(CCN(Cc3ccc(O)cc3)CC2)c2ccccc21 (configuration not stated),-17.3%
7,O=C1NCc2ccccc2CC12CCCN2Cc1ccc(O)cc1O (configuration not stated),8.91% [at 146 µM]
8,CC(C)(C)OC(=O)N1CC(Nc2cccc(Oc3ccccc3)c2)C1,-2.09% [at 146 µM]
9,COC(=O)CNC(=O)C1CCc2nnc(CNC(=O)c3cccnc3)n21 (configuration not stated),3.05%
10,COc1ccc(-c2nc(C3CC3)nc3c2CCN(C(=O)c2ccc(C(F)(F)F)cc2)CC3)cc1,-0.0788%
11,COc1ccc(OC)c([S+](=O)([O-])c2nnn3c2nc(NCc2ccc(F)cc2)c2ccccc23)c1,-17.2%
12,COc1ccc(CNc2ncnc3c2CN(C2CCCNC2)C(=O)CN3C)cc1OC (configuration not stated),14.1%
13,COc1cccc(N2C(=O)NC(=NC3CCCC3)C23CCCN([S+](=O)([O-])c2ccccc2)C3)c1 (configuration not stated),-22.7%
14,COc1ccc(-c2nc(C3CC3)nc3c2CN(C(=O)c2ccccc2F)CC3)cc1,-9.97%
15,CCNc1ncnc2c1CN(C1CCCNC1)C(=O)CN2C (configuration not stated),-1.16% [at 146 µM]
16,O=C(NC1CCCC1)c1cc(C2CC2)nc2onc(C3CCCN3)c12 (configuration not stated),-4.93% [at 146 µM]
17,Cc1cc(C(=O)N2CCC(F)CC2)c2c(C3CCCN3)noc2n1 (configuration not stated),-5.46% [at 146 µM]
18,NCc1cccc(-c2ccc(F)cc2F)c1,-16.3% [at 146 µM]
19,O=C(c1ccc(Cl)cc1)N1CC2(CCCN(Cc3ccc(Cl)cc3)C2)Cc2ccccc21 (configuration not stated),-22.5%

row,Structure (SMILES),"activity change, negative = inhibition"
1,C[C@H](C(=O)N1Cc2ccccc2CC2(CCN(C)C2)C1)c1ccccc1 (some centres not stated),-1.29%
2,CNCc1ccccc1-c1ccccc1,-17.3% [at 233 µM]
3,O=Cc1cccc(N2CCN(C(=O)c3ccc4c(c3)OCO4)CC2=O)c1,-7.4% [at 146 µM]
4,NCCC(=O)N1CCC2(CC1)CN(C(=O)Cc1ccc(Cl)cc1)CCO2,-29%
5,O=C1NCc2ccccc2CC12CCCN2Cc1cnc2ccccc2c1 (configuration not stated),-16.9%
6,CCN1CCC2(Cc3ccccc3CN(C(=O)Cc3ccccc3)C2)C1 (configuration not stated),3.4%
7,Cc1ccc(CN2CCCC23Cc2ccccc2CNC3=O)cc1 (configuration not stated),8.05% [at 146 µM]
8,CNCc1ccccc1C(F)(F)F,-27.6% [at 233 µM]
9,NCC(=O)N1Cc2ccccc2CC2(CCCCN2CC2CCOCC2)C1 (configuration not stated),-24.1%
10,CC1CCCN(c2ncnc3c2CN(C2CCCNCC2)C(=O)CN3C)C1 (configuration not stated),-9.24%
11,O=C1NCc2ccccc2CC12CCCN2Cc1ccccc1Cl (configuration not stated),4.31% [at 146 µM]
12,O=C1NCc2ccccc2CC12CCN(Cc1ccc(Cl)o1)C2 (configuration not stated),-3.87% [at 146 µM]
13,Nc1ccc(CN2CCCC3(Cc4ccccc4CNC3=O)C2)cc1 (configuration not stated),5.49% [at 146 µM]
14,CN1CC(=O)N(C2CCCNCC2)Cc2c1ncnc2N1CCCC(CO)C1 (configuration not stated),-0.719%
15,Cc1cc(C(=O)NCc2ccc(F)cc2)c2c(C3CCNC3)noc2n1 (configuration not stated),10.7%
16,O=C(O)c1cccc(-c2cncc(C(=O)O)c2)c1,-28.7% [at 146 µM]
17,Cc1cc(C)c(CN2CCC3(Cc4ccccc4CNC3=O)C2)c(C)c1 (configuration not stated),-19%
18,CNC(c1ccccc1)c1ccccc1,-18% [at 146 µM]
